The panel holds about 83,000 compounds, 20% with a hit somewhere; the sample as a whole holds those more often.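 Assay: single dose, 48 h. Readout: percent growth (0 = no net growth; negative = cell death). Active: <10.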 Active and inactive are the calls of the source.
system: MOLT-4 leukemia; test: NCI-60 one-dose screen, 48 h (100 = growth as untreated, 0 = no growth, -100 = all killed); conditions: 10 µM unless noted

| SMILES | growth |
| --- | --- |
| COc1cc(-c2nn(-c3cccc(NC(=O)Nc4cc(C(F)(F)F)cc(C(F)(F)F)c4)c3)cc2-c2ccncc2)ccc1Cl | -24.5% (active) |
| COc1ccc(C(=O)c2cc(OC)c3c(c2)OCO3)cc1O | 17.8% (inactive) |
| CCOC(=O)NNC(=S)Nc1ccccc1 | 106% (inactive) |
| C=C1c2nc3ccccc3n2C=C(c2ccc(Cl)cc2)N1Cc1ccccc1 | 58.5% (inactive) |
| Cc1cc(C(C)(C)C)ccc1S | 81.3% (inactive) |
| CCOC(=O)C1=C(C)NC(C)=C(C(=O)OCC)C1(C)C | 97% (inactive) |
| COc1ccc(CNCCCN2C(=O)c3ccc4c5c(ccc(c35)C2=O)C(=O)N(CCCNCCCCNCCCN)C4=O)c(OC)c1OC | 14.4% (inactive) |
| NNc1cccc(/C=C/c2ccccc2)cc1=O | 37.6% (inactive) |
| O=C(Nc1ccncc1)C(=O)c1cn(S(=O)(=O)c2ccc(Br)cc2)c2ccccc12 | 44.3% (inactive) |
| O=C(/C=C/c1cc(-c2ccc3c(c2)OCO3)n[nH]1)c1ccc2c(c1)OCO2 | 83.4% (inactive) |
| CCCOC(=O)n1cccc1 | 117% (inactive) |
| CCN(CC)c1ccc(CNc2ccnc3ccccc23)cc1 | 51.7% (inactive) |
| COc1cccc(-c2cc3c(O)cc(C#N)cc3[nH]2)c1 | 81.8% (inactive) |
| C=C(C)[C@@H]1CC[C@]2(C(=O)N3CCNCC3)CC[C@]3(C)[C@H](CC[C@@H]4[C@@]5(C)C/C(=C/c6ccncc6)C(=O)C(C)(C)[C@@H]5CC[C@]43C)[C@@H]12 | 95.6% (inactive) |
| Fc1ccccc1-c1nc(-c2nc3cc(Cl)c(Cl)cc3[nH]2)c2ccccn12 | 67.1% (inactive) |
| O=[N+]([O-])c1cc(Cl)c2[nH]c3c(Cl)cc([N+](=O)[O-])cc3c2c1 | -41.8% (active) |
| COc1cc(-c2nn(C(=O)NS(=O)(=O)c3ccccc3)cc2-c2ccncc2)ccc1Cl | 83.9% (inactive) |
| COc1cc(NCCCCCN)c2ncccc2c1 | 88.3% (inactive) |
| NC(=N\N=C/c1ccc(O)cc1)/C(N)=N\N=C/c1ccc(O)cc1 | -8.61% (active) |

| SMILES | growth |
| --- | --- |
| Cn1c(=O)c2[nH]c(C3CC=CCC3)nc2n(C)c1=O (stereo not drawn) | 123% (inactive) |
| O=C(/C=C/c1ccccc1)c1cccc(O)c1 | 86.7% (inactive) |
| C=C[C@@H]1C[C@H](O)Cc2cc(F)ccc2N1 | -34.3% (active) |
| O=C(O)Cc1cccc(=O)c(O)c1C(=O)O | 106% (inactive) |
| O=C(O)COc1ccc(-c2cssc2=S)cc1 | 102% (inactive) |
| c1ccc(-c2nnc(-c3ccccn3)s2)nc1 | 109% (inactive) |
| CC(C)CC1NC(C)(C)CO1 (stereo not drawn) | 124% (inactive) |
| CC(C)(C)N1CCC1C(N)=O (stereo not drawn) | 120% (inactive) |
| COc1ccc(-c2cnnn2-c2nonc2-n2cccc2)cc1OC | 18.1% (inactive) |
| O=C(O)C1CCCCN1c1nc(Cl)nc(Cl)n1 (stereo not drawn) | 104% (inactive) |
| CCCCN(CCCC)C(=N)c1ccnc2ccccc12 | 42.6% (inactive) |
| O=S(=O)(NCCNc1nccc(-c2c(-c3cccc(O)c3)nc3sccn23)n1)c1ccc(F)cc1 | 44.5% (inactive) |
| COc1cc(-c2nn(-c3cccc(NC(=O)c4cccc(C(F)(F)F)c4)c3)cc2-c2ccncc2)ccc1Cl | 8.63% (active) |
| Cc1ccc(Cc2c(C=O)nc(N)[nH]c2=O)c2ccccc12 | 86.8% (inactive) |
| Cn1cnc2c(N3CCN(C(=O)OCc4ccc5c(Cl)cc(Cl)c(O)c5n4)CC3)nc(Cl)nc21 | 59.5% (inactive) |
| COc1ccc(-c2c(N)n[nH]c2-c2cc(OC)c3c(c2)OCCO3)cc1 | 61.3% (inactive) |
| CCOC(=O)c1ccc2c(c1)c1c(C)c3cccnc3c(C)c1n2C | 21.4% (inactive) |
| Cc1nc2ncccc2nc1Nc1ccc(S(=O)(=O)Nc2ccccn2)cc1 | 91.9% (inactive) |
| COc1ccc(C2=C(c3cc(OC)c(OC)c(OC)c3)C(=O)CC2)cc1 | 17.4% (inactive) |

Reference: PubChem BioAssay (NCI)
